Shiga inhibitor: blocks Shiga toxin action in Vero cells; Vero cells, Shiga toxin protein synthesis inhibition reporter; inhibition, % at 38.7 µM; 290,000 tested, 9.2% active; AID 2315; in the data active = inhibition mostly above about 28%, no sharp cut-off; inactive = mostly below about 43%; note: 0% is about no effect
Sm TGR inh: inhibitors of Schistosoma mansoni thioredoxin glutathione reductase; AID 485364; 360,000 tested, 3% active; Potency, µM (top dose mostly 114 µM), inactives show at the top dose activity change, negative = inhibition, hits mostly inhibitors; purified TGR, DTNB reduction, TNB absorbance 405 nm; active = well fitted inhibition curve with a large enough effect; inconclusive = small, poorly fitted or top-dose-only effect; inactive = no such curve, though single readings can be large or run the other way; note: potency is the fitted concentration of half-maximal effect; % is set by controls: 0 for no effect and ±100 for the full control effect; nearly all actives have a fitted effect of over 60% in size
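Kinetic colorimetric format: TGR-catalysed, NADPH-driven DTNB reduction monitored via TNB absorbance. Enzyme dispensed at 20 nM; compound exposure 15 min at room temperature before reaction start.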
FMDV antiviral: antivirals against foot and mouth disease virus. AID 1159524. FMDV antiviral cell-based qHTS. 410,000 tested, 1.2% active. Potency, µM (top dose mostly 57.9 µM), for the others: at the highest dose activity change, negative = inhibition, actives largely listed as inhibitors; calls by dose curve; tested in HEK293T cells; note: read-out not given here; potency is the fitted concentration of half-maximal effect; % is set by controls: 0 for no effect and ±100 for the full control effect; nearly all actives have a fitted effect of over 45% in size
CHX counter: counter-screen for Shiga toxin inhibitors: cycloheximide protein synthesis inhibition | max response, % | cell reporter, cycloheximide protein synthesis inhibition counterscreen | 300,000 tested, 12% active | AID 2314; in the data active = max response mostly above about 13%, no sharp cut-off; inactive = mostly below about 14%; note: read at 38.3 µM for the half of the compounds with a filed dose; 0% is about no effect
* = called active by the depositor; u = inconclusive; x = no result given; ! = repeats disagree. Compounds with a hit are over-represented: about 12% of the library has one in this group of screens.

SMILES	Shiga inhibitor	Sm TGR inh	FMDV antiviral	CHX counter
CCOc1cc(CNc2ccc(N3CCCC3)cc2)cc(Cl)c1OC	41*	25µM*	-11%	20
COc1ccc(CCNC(=O)c2ccc(Cn3c(=O)c4cccn4c4cccnc43)cc2)cc1OC	x	-2%	-7%	x
CC(C)c1ccc(/C=C2\CC/C(=C\C=N\N(C)C)C2=O)cc1	125*	-14%	13%	55*
CCCCNc1nc(Cl)nc(Nc2ccc(C)cc2)n1	x	x	0%	x
Cc1cccc(N2CCn3c2nc2c3c(=O)n(C/C=C/c3ccccc3)c(=O)n2C)c1	x	-27%	-10%	x
CCC(C)N=Cc1c(NCc2ccco2)nc2c(C)cccn2c1=O (stereo not given)	-13	24%	-11%	3
O=C(Nc1ccc(Cl)cc1Cl)c1ccc(Br)o1	78*	-12%	48%	44*
CCN1CCN(C(=O)c2ccc(-c3nc4ccccc4s3)s2)CC1	103*	16%	31%	42*
CC(C)c1ccc(NC(=O)C2CC(=O)Nc3nc4ccccc4n32)cc1 (stereo not given)	18	-3%	-16%	23*
CCOc1ccc(C(=O)NCCc2csc(-c3ccc(C(F)(F)F)cc3)n2)cc1OCC	x	9%	u	x
CC(=O)Nc1ccc(NC(=O)c2oc3ccc4c(c3c2C)C(=O)CC(C)(C)O4)cc1	x	-10%	21%	x
Cc1c(C(=O)N2CCOCC2)oc2c1-c1nn(CC(=O)NCc3ccccc3)cc1CC2	x	0%	-14%	x
CC(C)(C)C(=O)Cn1ncc(N2CCCC2)c(Br)c1=O	138*	-1%	25%	36*
C=CCN1C(=O)c2ccc(C(=O)N(C)Cc3ccc(C)o3)cc2C1=O	x	50µM*	12%	x
CCc1ncn(CCc2ccccc2OC)c1C(C)C	x	x	-16%	x
O=C(NC(=S)Nc1ccccn1)c1ccco1	58*	25%	38%	47*
Cc1ccc(-n2cc(C(=O)c3ccccc3O)cn2)cc1	61*	-21%	-56%	53*
CN1C(=O)C(=Cc2ccc(N3CCCCC3)o2)C(=O)N(C)C1=S	-12	-58%	20%	3
Cc1c(Cl)cccc1NC(=O)c1ccc2nc(C(C)C)oc2c1	x	-8%	u	x
COc1ccc(-c2noc(-c3ccc(NCc4ccco4)c([N+](=O)[O-])c3)n2)cc1OC	x	4%	-7%	x
CC(=O)c1nn(-c2cccc(Br)c2)cc1C(=O)c1ccco1	24	2%	-1%	-1
Cc1ccc(-n2c(SCC(=O)NCc3ccco3)nc3nc4c(cc3c2=O)COC(C)(C)C4)cc1	14	22µM*	-2%	5
O=C(COC(=O)CCSc1ccccc1Cl)NCc1ccco1	-2	40µM*	-4%	6
Cc1cc(F)c(Nc2ncnc3cc(OCc4ccccc4)ccc23)cc1O	17	x	-14%	4
c1ccc(CSc2ccc(-c3ccccn3)nn2)nc1	98*	-1%	0%	48*
SMILES	Shiga inhibitor	Sm TGR inh	FMDV antiviral	CHX counter
O=c1cc(CO)oc(C(Nc2ccccn2)c2cccc(F)c2)c1O (stereo not given)	2	2.8µM*	-5%	-2
CCS(=O)(=O)Nc1ccc(C2=NN(C(=O)c3ccco3)C(c3ccc(Cl)o3)C2)cc1 (stereo not given)	x	x	28µM*	x
c1ccc(OCCN2CCOCC2)cc1	0	4%	-7%	-2
Nc1ccc2c(c1)COC2=O	83*	1%	59%	34*
CC(C)C1C(=O)Nc2ccc(S(=O)(=O)NCCc3ccc(Cl)cc3)cc21 (stereo not given)	x	13%	-7%	x
CC(=O)c1ccc(-c2cccs2)s1	36*	4%	0%	24*
O=C(NCc1ccccc1Cl)c1ccc(CSCc2ccccc2Cl)o1	x	-23%	6%	x
CCCCOc1cccc(C(=O)Nc2ccc(NC(=O)c3ccco3)cc2)c1	-18	-3%	-8%	-2
N#Cc1ccccc1NC(=O)CSc1nnc(-c2ccccc2)n1-c1ccccc1	-7	-2%	u	-2

Screens as filed in PubChem BioAssay.
